Screening results deposited in PubChem BioAssay by National Center for Advancing Translational Sciences (NCATS).
TGFb inhibitor: inhibitors of TGF-b signaling. HepG2 CAGA-GFP TGF-b/SMAD3 reporter, GFP fluorescence, 18 h; TGF-beta stimulated, 500 pg/mL final. Potency, µM (titrated, usually from 46.1 µM), actives largely listed as inhibitors. 410,000 compounds, 1.2% hits; note: nearly all actives have a fitted effect of over 65% in size
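HEPG2 CAGA-GFP reporter cells (1000/well, DMEM with 1% FBS) received compounds, then recombinant TGF-beta at 500 pg/mL final for 18 hours at 37 degrees C. Per-cell GFP summed per well was normalised to unstimulated and stimulated DMSO controls before curve fitting.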
DT40 TDP1 CPT: growth inhibition of DT40 Tdp1-/-;hTDP1 cells with camptothecin (screen for TDP1 inhibitors) | chicken DT40 Tdp1-/-;hTDP1 cells + 20 nM CPT, ATP luminescence, 48 h | 420,000 compounds, 12% hits | Potency, µM (series often up to 46.2 µM), actives largely listed as inhibitors; note: nearly all actives have a fitted effect of over 55% in size
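Chicken DT40 Tdp1-/- cells stably complemented with human TDP1 were seeded at 400 cells/well in medium containing 20 nM camptothecin, exposed to pin-transferred compounds, and grown at 37 °C for at least 48 hr. Viability was read as ATP luminescence.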
S-ASM inh: human S-ASM enzyme inhibition; 340,000 compounds, 0.006% hits; Potency, µM (top dose mostly 57.5 µM), usual class: inhibitors; placental ASM, HMU-PC fluorogenic substrate, 60 min
Target sequence (P17405 47-631 limits assumed): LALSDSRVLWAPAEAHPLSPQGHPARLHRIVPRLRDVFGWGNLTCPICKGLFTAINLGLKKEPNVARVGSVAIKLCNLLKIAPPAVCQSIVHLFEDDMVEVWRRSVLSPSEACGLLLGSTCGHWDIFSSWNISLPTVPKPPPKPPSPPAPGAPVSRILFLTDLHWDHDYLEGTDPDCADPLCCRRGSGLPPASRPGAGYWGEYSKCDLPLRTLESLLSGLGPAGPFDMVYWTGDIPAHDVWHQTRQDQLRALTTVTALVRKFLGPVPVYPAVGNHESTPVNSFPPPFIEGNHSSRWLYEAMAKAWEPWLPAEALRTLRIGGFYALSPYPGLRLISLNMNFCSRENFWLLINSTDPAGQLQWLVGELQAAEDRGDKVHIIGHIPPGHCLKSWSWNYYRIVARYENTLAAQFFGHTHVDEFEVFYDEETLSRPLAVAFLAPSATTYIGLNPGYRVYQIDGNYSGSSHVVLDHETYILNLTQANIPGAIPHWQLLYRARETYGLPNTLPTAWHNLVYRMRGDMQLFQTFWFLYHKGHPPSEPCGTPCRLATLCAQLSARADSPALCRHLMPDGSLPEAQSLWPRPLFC
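HMU-PC0 cleavage (9 uM final) by human placental ASM, 60 min at 37 °C following 10 min compound exposure at RT; stopped at pH 10, fluorescence Ex 386/Em 447 nm.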
HepG2 tox: counter-screen for TGF-b inhibitors: cytotoxicity in HepG2 cells | HepG2 CAGA-GFP viability, ATP luminescence, 18 h | Potency, µM (series often up to 46.1 µM), actives largely listed as cytotoxic | 410,000 compounds, 0.76% hits | AID 588856
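HepG2 CAGA-GFP cells (1000/well, DMEM with 1% FBS) received compound, then TGF-beta at 500 pg/mL final, and were incubated 18 hours at 37 degrees C. Viability was read by CellTiter-Glo luminescence. Media-only wells were set as complete cell-killing and DMSO as no toxicity.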
IL1B secr inh: inflammasome signaling inhibition, IL-1 beta readout; THP-1 LPS/ATP IL-1B secretion, AlphaLISA, 16 h; hits give low values; activity change, % at 57.5 µM; 360,000 compounds, 4.7% hits; in the data active = activity change below about -50%; inconclusive = mostly about -30% to -49%
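Secreted IL-1B measured by AlphaLISA bead assay after 16 h compound exposure of THP-1 cells; compounds (final up to 57.5 uM) added 1 h before LPS (250 ng/mL) and ATP (1.25 mM) stimulation; lower signal means less secretion.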
TDP1 cell noCPT: qHTS for Inhibitors of human tyrosyl-DNA phosphodiesterase 1 (TDP1): qHTS in cells in absence of CPT. 420,000 compounds, 15% hits. AID 686978, 2013. Potency, µM (highest dose often 46.2 µM), usual class: inhibitors. DT40 Tdp1-/- hTDP1 cells, no CPT, ATP luminescence, 48 h; note: nearly all actives have a fitted effect of over 55% in size
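No-CPT arm: Tdp1-/-;hTDP1 DT40 cells (400/well) plus compounds, incubated ≥48 hr at 37 °C. Readout CellTiter-Glo luminescence.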
Hits are given with their value; n = inactive; u = inconclusive; x = no result shown; ! = a repeat was not active; [ ] = remark or other dose. Compounds with a hit are over-represented: about 19% of the library has one in this group of screens. Unless noted, calls come from the whole dose curve; as a rule, active = well fitted curve in the direction sought with a large enough effect; inconclusive = small, poorly fitted or top-dose-only effect, or another doubt; inactive = no such curve, though single readings can be large; an effect the other way counts as inactive or inconclusive.

SMILES | TGFb inhibitor | DT40 TDP1 CPT | S-ASM inh | HepG2 tox | IL1B secr inh | TDP1 cell noCPT
COc1cccc(-c2nc3cc4c(cc3cc2CN(C(=O)c2cccs2)C2CC2)CCC4)c1OC | x | u | x | x | x | 16µM
COc1cccc(CC(=O)N2CCN(Cc3cccc(Cl)c3)CC2)c1 | n | n | n | n | n | u
COc1ccc2c(c1)[nH]c1c(C)nccc12 | u | 13µM | n | n | -72 | 20µM
Cc1ccc(NC(=O)COC(=O)CCc2c[nH]c3ccccc23)cc1[N+](=O)[O-] | n | u | n | n | n | n
Cc1ccc(-n2c(=O)[nH]c3ccc(Br)cc3c2=O)cc1 | n | n | x | n | x | n
Cn1c(O)c(C=NC2C(=O)C3(C)CCC2C3(C)C)c(=O)n(C)c1=O (stereo unspecified) | n | n | n | n | n | n
NC(=O)c1cc([N+](=O)[O-])cc([N+](=O)[O-])c1 | n | u | n | n | n | u
COc1ccc(-n2c(/C=C\c3ccccc3F)nc3ccccc3c2=O)cc1OC | n | 23.1µM | x | n | x | 16.4µM
CC(C)CC(C)N (stereo unspecified) | n | n | n | n | n | n
c1ccc(-c2ccc(C(c3ccccc3)n3ccnc3)cc2)cc1 (stereo unspecified) | n | 10.3µM | n | n | n | 23.1µM
O=C1/C(=C\c2ccccc2)C[C@@]2(O)[C@H]3Cc4ccc(O)c5c4[C@@]2(CCN3CC2CC2)[C@@H]1O5 | x | 2.4µM | x | x | x | 2.7µM
C[C@@H]1CN([C@H](C)CO)S(=O)(=O)c2ccc(C#Cc3cccc(F)c3)cc2O[C@@H]1CN(C)C(=O)CN1CCOCC1 | u | u | x | n | u | 18.4µM
CCCN1CCO[C@@H]2c3cc(O)ccc3OC[C@@H]21 | x | n | x | x | x | n
COC(COC(N)=O)C1=C(N2CC2)C(=O)C(C)=C(N2CC2)C1=O (stereo unspecified) | u | 0.164µM | n | n | -113.4 | 0.164µM
O=C(Cc1ccccc1)Oc1ccc(N2C(=O)CCC2=O)cc1 | n | n | n | n | n | n
CN=C1CN=C(c2ccc[nH]2)c2cc(Cl)ccc2N1 | n | 0.079µM | x | n | x | 0.11µM
ClC1=C(Cl)C2(Cl)C3C4C=CC(C4)C3C1(Cl)C2(Cl)Cl (stereo unspecified) | x | n | x | x | x | n
O=C(c1cc(C(=O)NCc2ccccc2)c(=O)n(Cc2ccccc2)c1)c1cc(Br)ccc1O | u | u | n | n | n | 26µM
O=c1c2ccccc2nc(/C=C/c2ccccc2O)n1-c1ccc(Br)cc1 | n | u | x | n | x | 16µM
COc1ccc(CN2Cc3cc(N4CCOCC4)ccc3-n3nncc3C2)cc1 | n | 21µM | x | n | n | u
COc1cc2c(cc1OC)-c1c(OC)c(OC)cc3c1C(C2)N(C)CC3 (stereo unspecified) | n | u | n | n | n | u
CC(C)c1ccc(Cc2cnc(NC(=O)c3ccc4c(c3)CC(c3ccccc3)OC4=O)s2)cc1 (stereo unspecified) | n | 23.1µM | x | n | x | 18.4µM
Cc1cc(C)c(Cn2c3ccccc3c3cnn(CC(=O)NCc4ccc(Cl)cc4)c(=O)c32)c(C)c1 | n | u | x | n | x | 23µM
OC(Cn1c2ccccc2c2ccccc21)C[n+]1cccc2ccccc21 (stereo unspecified) | u | 18µM | n | n | -68 | 16µM
O=[N+]([O-])c1ccc(NCCO)c2ncccc12 | n | n | n | n | n | n
SMILES | TGFb inhibitor | DT40 TDP1 CPT | S-ASM inh | HepG2 tox | IL1B secr inh | TDP1 cell noCPT
CCN1C(=O)c2ccccc2Sc2ccc(NC(=O)Nc3ccc(Br)c(C)c3)cc21 | u | u | x | n | x | u
COc1ccc2nc(NC(=O)CCc3nc(C4=CCN(C)CC4)no3)sc2c1 | n | n | n | n | n | n
CCCN(c1ccc(C(C)C)cc1)S(=O)(=O)c1ccc2c(c1)CCN2C(=O)CC | n | u | x | n | x | 7.3µM
Cc1cccc(C(O)c2ncc(-c3ccccc3Cl)[nH]2)c1C (stereo unspecified) | n | u | x | n | n | u
NCC(=O)c1ccc2ccccc2c1 | n | n | x | n | x | n
COC(C/C=C/C=C/CC/C=C\CC(C)/C=C\C(=C/C(=O)O)CC(=O)O)/C(C)=C\C=C(/C)C(=O)O (stereo unspecified) | x | n[4.12 µM] | x | x | x | n[4.12 µM]
CCCCn1c(O)c(C(CC)=NC(C)c2ccccc2)c(=O)[nH]c1=O (stereo unspecified) | n | u | n | n | n | 25.9µM
Cc1ccc(-c2n[nH]c(=S)n2-c2ccccc2)cc1 | n | 14.1µM! | n | n | n | u
CCCCn1c(O)c(C(CC)=Nc2ccc(OCC)cc2)c(=O)[nH]c1=O | n | 18.4µM | n | n | n | 20.6µM
Oc1ccc2c3c1O[C@H]1c4[nH]c5c(c4C[C@@]4(O)[C@@H](C2)N(CC2CC2)CC[C@]314)C[C@]1(O)[C@H]2Cc3ccc(O)c4c3[C@@]1(CCN2CC1CC1)[C@@H]5O4 | x | n | x | x | x | n
COc1ccc2c(c1)CCc1c(C(=O)Nc3c(C)nn(Cc4ccccc4C)c3C)noc1-2 | 13µM | 23µM | x | n | x | 10µM
CCCCn1c(CN2CCN(c3ccc(F)cc3)CC2)nc2c1c(=O)n(C)c(=O)n2C | n | 1.6µM | n | n | n | 1.6µM
CC(C)C[C@H]1CNC(=S)N1CC1CCN(CC2CCC(C(C)(C)C)CC2)CC1 (stereo partly specified) | n | 16µM | n | n | n | 16µM
CCN1C(=O)c2ccccc2Sc2ccc(C(=O)N3CCC4(CC3)OCCO4)cc21 | n | u | n | n | n | 13µM
C[N+](C)(C)CC1CCCc2ccccc2C1=O (stereo unspecified) | u | 2.91µM | n | n | n | 2.59µM
O=C(Nc1ccc(F)c(Cl)c1)N(Cc1ccc2c(c1)OCO2)C1CCN(Cc2ccccc2)CC1 | u | u | x | n | x | u
COc1ccc(CN2Cc3cc(-c4ccc(OC)cc4)ccc3-n3nncc3C2)cc1 | u | 21µM | x | n | n | 18µM
O=c1ccc2cc(O[C@@H]3O[C@H](CO)[C@@H](O)[C@H](O)[C@H]3O)c(O)cc2o1 | n | n | n | n | n | n
Cc1ccc(-n2c(/C=C\c3ccc(F)cc3)nc3ccccc3c2=O)cc1Cl | u | 15µM | x | n | x | 16µM
CC(C)C[C@H](NC(=O)[C@H](Cc1ccccc1)NC(=O)CNC(=O)[C@H](C)NC(=O)[C@@H](N)Cc1ccc(O)cc1)C(=O)O | x | n[4.12 µM] | x | x | x | n[4.12 µM]
COc1ccc(CNCCc2ccccc2F)c(OC)c1C | n | 14.6µM | n | n | -65.0 | 23.1µM
COc1cc(C)c(C(=O)CC(=O)c2c(C)cc(OC)cc2C)c(C)c1 | n | 14.6µM | n | n | n | 11.6µM
CCN(CC)S(=O)(=O)c1ccc2c(c1)c(=O)c(C(=O)NCc1ccccc1OC)cn2C | n | 23.1µM | x | n | x | 18.4µM
